Assay outcomes: PubChem BioAssay, Broad Institute
EWS-Fli inh – EWS/Fli-driven NR0B1 reporter inhibitors, primary screen, A673 cells, NR0B1 luciferase, luminescence, MLPCN library. AID 651661, 2012. actives 0.67% (n = 350,000). viability-normalised. inhibition, % at 12.6 µM;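 active means mean inhibition of at least 50% after viability correction, with every replicate also passing that limit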;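 further: firefly luciferase signal divided by Alamar Blue viability fluorescence both relative to DMSO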
PAX8 inh HTS – inhibitors of PAX8-driven TPO luciferase reporter, primary screen, RMG-I cells, single concentration | SteadyGlo, 24 h | inhibition, % at 12.6 µM | actives 1.2% (n = 360,000);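 active means mean replicate inhibition at least 60% with every replicate also reaching 60%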;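 further: luciferase light reporting Pax8 driven TPO promoter activity; plate controls were median of neutral control wells for no effect and mitoxantrone controls for full effect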
Statin myotox sup – suppressors of statin myotoxicity in C2C12 myotubes, primary screen, cell-based, single point, plate reader; rescue of ATP level, % at 7.49 µM; C2C12 myotubes + simvastatin, ATP luminescence, 48 h; scaled: DMSO 0, geranylgeraniol control 100; actives 0.78% (n = 330,000);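 active means mean ATP rescue above about 67%, or every replicate alone reaching that limit, limit read from the data, passing the limit was not always enough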;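 further: myotubes were challenged with 10 µM simvastatin during compound exposure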
miR122 inh – miR-122 Renilla sensor signal increase in Huh7, primary screen, miR-122 inhibitor project, cell-based, single point, plate reader; actives 0.3% (n = 340,000); Huh7 miR-122 Renilla luciferase sensor, 48 h; neutral wells = 0, positive control = 100; activation (reporter increase), % at 12.5 µM;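 active means mean replicate activation score at least 90 and every replicate individually at or above 90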;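 further: higher luciferase means less miR-122 activity so hits act as miR-122 inhibitors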
HIV Env fusion – inhibitors of HIV-1 Env-driven cell-cell fusion, primary screen, HeLa-JRFL effector, CEM21 target cells, luciferase; inhibition, % at 12.3 µM; actives 1.1% (n = 360,000);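 active means mean replicate inhibition score of at least 50 and every replicate individually at or above 50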;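 further: 0% = plate neutral controls and 100% = maraviroc near 300 nM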
INS-1E GSIS act – GLuc luminescence reporter in INS-1E cells, primary screen for activators of glucose-dependent secretion of insulin. INS-1E GLuc reporter insulin secretion, 2-3 h. activation, % at 16.6 µM. actives 0.61% (n = 370,000);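 active means lowest replicate activation of at least 40%, so every replicate reaches that level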;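 further: 0% = median of neutral control wells and 100% = median of IBMX positive control wells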
Active calls of the source: *; i = inactive; u = inconclusive; x = no result given; [ ] = another dose, or the depositor's remark. Sampled rows, rich in hits. Any-hit rate of the full collection: about 3.1%.

SMILES	EWS-Fli inh	PAX8 inh HTS	Statin myotox sup	miR122 inh	HIV Env fusion	INS-1E GSIS act
COc1ccc(C(=O)OC2CC[C@@]3(C)C4CCC5[C@]6(O)CC(O)[C@@]7(O)C(CN8CC(C)CCC8[C@@]7(C)O)[C@]6(O)C[C@@]53O[C@]24O)cc1OC (stereo partly specified)	7	1	-2	2	2	46*
CCCCCC[N+](=O)[O-]	-1	x	10	3	x	11
COc1ccc(-n2nnnc2C(c2ccccc2)N2CCC(n3c(=O)[nH]c4ccccc43)CC2)cc1 (stereo unspecified)	-3	78*	8	-9	-127	-47
CC(=O)N1C[C@@H]2N[C@H](C1)C2c1ccc(Br)cc1 (stereo partly specified)	x	x	x	x	x	-12
COc1ccc(-n2c(/C=C3\C(=O)Nc4ccccc43)nc3ccccc3c2=O)cc1	17	18	x	-6	-5	-6
CCC(=NC(C)c1ccccc1)c1c(O)[nH]c(=O)[nH]c1=O (stereo unspecified)	6	-8	0	4	3	66*
COC(=O)C1=C(c2cc3ccccc3o2)C[C@@H]2CC[C@H]1N2C(=O)NCc1ccc(F)cc1	-1	10	-13	x	-8	-7
CC[C@H]1c2ccccc2[C@@H]2CC[C@H]1N2c1ccccc1	0	14	x	x	17	-24
COc1ccc(OC(=O)N(C)C[C@H]2OCc3ccccc3-c3c(n(C)c4ccccc34)C(=O)N([C@H](C)CO)C[C@H]2C)cc1	0	0	x	x	x	-22
O=C(Cc1c(-c2ccccc2)nc2ccc(Br)cn12)N1CCCC1	-78	-47	x	x	-8	3
O=C(Cc1ccccc1)N1C[C@@H]2[C@H](c3ccccc31)[C@H](CO)N2Cc1ccccc1	11	17	22	42[16.7 µM]	x	8
C=CCn1c(O)c(C(C)=NCCCO)c(=O)[nH]c1=O	x	x	108*	-1	x	x
COC(=O)[C@@H]1[C@@H](CO)[C@@H]2Cn3c(ccc(-c4cccnc4)c3=O)[C@H]1N2CCc1ccccc1	0	11	9	2[16.7 µM]	x	2
COC(=O)[C@H]1[C@H](CO)[C@H]2Cn3c(ccc(-c4cccc(F)c4)c3=O)[C@@H]1N2C(=O)CC1CC1	-10	x	14	x	x	12
O=C(NC[C@H]1CC[C@@H]2NC[C@@H]2O1)C1CCCC1	7	14	x	x	-22[16.7 µM]	x
O=C1NCN(c2ccccc2)C12CCN(C(c1cccs1)c1nnnn1-c1ccc3c(c1)OCCO3)CC2 (stereo unspecified)	7	23	-24	-8	i	-34
O=C1Nc2ccccc2/C1=C/c1cnc[nH]1	-28	x	199*	8	x	40
CN1[C@@H]2CN(S(C)(=O)=O)C[C@H]1C2c1ccc(Br)cc1 (stereo partly specified)	x	x	x	x	x	-9
CC1(CCO)CC(C)(CCc2ccccc2)OO1 (stereo unspecified)	67*	41	x	x	-22[16.7 µM]	x
O=C(NC1(C(F)(F)F)Oc2ccccc2O1)N1CCC2(CC1)OCCO2	x	x	101*	3	-4	-9
CC(=O)N1[C@@H]2Cn3c(ccc(-c4cccc(C(=O)N(C)C)c4)c3=O)[C@H]1[C@@H](C(=O)O)[C@@H]2CO	x	x	x	x	x	14
COc1ccc(C2C(C#N)=C(N)Oc3c2c(=O)oc2ccccc32)cc1Cn1cc([N+](=O)[O-])cn1 (stereo unspecified)	x	x	x	-6	x	x
C[n+]1c(-c2ccccc2)c2cc(N)ccc2c2ccc(N)cc21	11	96*	16	-7	31	-38
CCOC(=O)c1cccc(-[n+]2c(-c3ccccc3)cc(-c3ccccc3)cc2-c2ccccc2)c1	17	89*	6	x	u	-52
Cc1ccc(-c2cc(-c3ccc(C)cc3)[n+](-c3ccccc3)c(-c3ccc(C)cc3)c2)cc1	x	x	-197	-15	x	x
SMILES	EWS-Fli inh	PAX8 inh HTS	Statin myotox sup	miR122 inh	HIV Env fusion	INS-1E GSIS act
O=c1[nH]c2ccccc2n1C1CCN(C(c2cccs2)c2nnnn2-c2ccc3c(c2)OCCO3)CC1 (stereo unspecified)	46	96*	-4	32	34	-18
c1ccc(N2[C@@H]3CC[C@H]2c2ccncc2C3)cc1	0	-28	x	x	10	48*
COC(=O)[C@H]1[C@H](CO)[C@H]2Cn3c(ccc(-c4ccccc4F)c3=O)[C@@H]1N2Cc1cccnc1	-8	-22	20	7[16.7 µM]	x	9
COc1ccc(-n2nnnc2C(c2cccs2)N2CCC(n3c(=O)[nH]c4ccccc43)CC2)cc1 (stereo unspecified)	23	71*	-3	16	-5	-47
COC(=O)C[C@]1(C(=O)OC)CN(C#N)N(c2ccc(Cl)cc2)C12c1ccccc1-c1ccccc12	x	109*	x	-15	-30	9
COc1ccc2c(c1)/C(=C/c1cnc[nH]1)C(=O)N2	-28	79*	34	9	-113	35
C=CCN1[C@@H]2CN(C(C)=O)C[C@H]1C2c1ccc(Br)cc1 (stereo partly specified)	x	x	x	x	x	20
CCCNC(=O)[C@@H]1[C@@H](CO)[C@@H]2Cn3c(cccc3=O)[C@@H]2N1CC	2	x	x	x	x	-3
CN(CC1COc2ccccc2O1)c1nc(-c2cccnc2)nc2ccccc12 (stereo unspecified)	x	34	108*	15	65*	-30
Nc1ccc2ccc3cccc[n+]3c2c1	5	-80	-16	x	18	-1
COC(=O)[C@@H]1[C@@H](CO)[C@@H]2Cn3c(ccc(-c4ccc(OC)cc4)c3=O)[C@H]1N2C(=O)c1ccccc1F	-1	-2	14	-1[16.7 µM]	x	-2
Cc1cc(Br)cn2c(CC(=O)N3CCCCC3)c(-c3ccc(F)cc3)nc12	12	16	x	x	20	54*
COCC#Cc1ccc([C@H]2[C@H](CO)N3CCCCN(C(=O)Cc4ccccn4)C[C@@H]23)cc1	-17	-14	x	7[16.7 µM]	x	8
CCCCCCCCCCCCCCCC[N+](C)(C)C	57*	93*	-105	-5	0	x
Cn1cccc1CN1CCN(C(=O)COc2ccccc2)CC1	x	x	7	-5	x	x
COc1ccc(-n2nnnc2C(c2cccc(OC)c2OC)N2CCC(n3c(=O)[nH]c4ccccc43)CC2)cc1 (stereo unspecified)	7	30	-27	-9	-62	-12
Cn1nc(-c2ccc(OCC(=O)N3CCN(Cc4ccccc4)CC3)cc2)c2ccccc2c1=O	x	x	-6	-1	71*	x
